About 2,000 (36%) of roughly 5,500 compounds were called active. Not shown: some 18% with an inconclusive outcome. No stated cut-off is given here; in the data, active means normalized growth mostly below about 0.91 (no sharp cut-off); inconclusive means no clear call, values can overlap the other calls; inactive means mostly above about 0.92. This is one part of the list.
Test: chemical genetic growth profiling, strain panel (AID 1159580);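 further: tested at 20 µM; growth read once vehicle control cultures reached saturation at 30 °C; 1 = growth at the plate median or of vehicle wells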
Details: S. cerevisiae deletion strains, growth OD

Measured: normalized growth

COC(=O)C[C@H]1C(C)(C)C2(Cl)O[C@@]34CC2C(=O)[C@]1(C)C3CC[C@]1(C)C4=CC(=O)O[C@H]1c1ccoc1 (stereo not given in full)
inactive: locus YAL013W, strain DEP1, stronger effect = lower value 1.01 | locus YBR021W, strain FUR4, stronger effect = lower value 0.995 | locus YBR229C, strain ROT2, stronger effect = lower value 1 | locus YCL029C, strain bik1, stronger effect = lower value 1.01 | locus YDL035C, strain GPR1, stronger effect = lower value 1.02 | locus YDL074C, strain BRE1, stronger effect = lower value 0.989 | locus YDL101C, strain DUN1, stronger effect = lower value 0.997 | locus YDL134C, strain PPH21, stronger effect = lower value 0.999 | locus YDL185W, strain tfp1, stronger effect = lower value 0.994 | locus YDL192W, strain arf1, stronger effect = lower value 0.99 | locus YDR101C, strain arx1, stronger effect = lower value 0.993 | locus YDR162C, strain NBP2, stronger effect = lower value 0.971 | locus YDR318W, strain mcm21, stronger effect = lower value 1 | locus YDR388W, stronger effect = lower value 0.993 | locus YDR502C, strain sam2, stronger effect = lower value 0.996 | locus YEL061C, strain CIN8, stronger effect = lower value 1 | locus YER110C, stronger effect = lower value 0.993 | locus YER155C, strain BEM2, stronger effect = lower value 1.01 | locus YER167W, strain BCK2, stronger effect = lower value 1.01 | locus YGL078C, strain dbp3, stronger effect = lower value 0.99 | locus YGL086W, strain mad1, stronger effect = lower value 0.989 | locus YGL248W, strain PDE1, stronger effect = lower value 1 | locus YGR078C, strain PAC10, stronger effect = lower value 0.991 | locus YGR135W, strain pre9, stronger effect = lower value 0.976 | locus YGR252W, strain gcn5, stronger effect = lower value 0.966 | locus YHR030C, strain SLT2, stronger effect = lower value 0.999 | locus YHR079C, strain IRE1 (second series), stronger effect = lower value 0.996 | locus YHR094C, strain hxt1, stronger effect = lower value 0.995 | locus YHR129C, strain ARP1, stronger effect = lower value 1 | locus YHR200W, strain rpn10, stronger effect = lower value 0.992 | locus YIL066C, strain RNR3, stronger effect = lower value 1.01 | locus YIL073C, strain SPO22, stronger effect = lower value 1 | locus YIL125W, strain kgd1, stronger effect = lower value 1 | locus YIR030C, strain dcg1, stronger effect = lower value 0.986 | locus YJL095W, strain BCK1, stronger effect = lower value 0.996 | locus YJL134W, strain LCB3, stronger effect = lower value 1.01 | locus YJL168C, strain set2, stronger effect = lower value 0.987 | locus YJL187C, strain SWE1 (second series), stronger effect = lower value 1 | locus YJR075W, strain HOC1, stronger effect = lower value 1.01 | locus YKL009W, strain mrt4, stronger effect = lower value 0.983 | locus YKL068W, stronger effect = lower value 1.01 | locus YKL085W, strain MDH1 (second series), stronger effect = lower value 0.996 | locus YKL085W, strain MDH1, stronger effect = lower value 0.996 | locus YKR001C, strain vps1, stronger effect = lower value 1 | locus YLR039C, strain RIC1, stronger effect = lower value 1.05 | locus YLR058C, strain SHM2, stronger effect = lower value 1 | locus YLR102C, strain apc9, stronger effect = lower value 1 | locus YLR268W, strain sec22, stronger effect = lower value 1 | locus YLR342W, strain FKS1 (second series), stronger effect = lower value 1.02 | locus YLR371W, strain rom2, stronger effect = lower value 0.996 | locus YLR418C, strain cdc73, stronger effect = lower value 0.96 | locus YML016C, strain PPZ1, stronger effect = lower value 1.01 | locus YML032C, strain rad52, stronger effect = lower value 0.995 | locus YML124C, strain tub3, stronger effect = lower value 0.992 | locus YMR078C, strain ctf18, stronger effect = lower value 1.01 | locus YMR223W, strain ubp8, stronger effect = lower value 0.979 | locus YMR307W, strain GAS1, stronger effect = lower value 0.957 | locus YNL067W, strain RPL9B, stronger effect = lower value 1 | locus YNL153C, strain GIM3, stronger effect = lower value 1 | locus YNL233W, strain BNI4, stronger effect = lower value 0.995 | locus YNL250W, strain rad50, stronger effect = lower value 0.995 | locus YNL271C, strain bni1, stronger effect = lower value 0.998 | locus YNL298W, strain CLA4, stronger effect = lower value 0.99 | locus YNL307C, strain MCK1, stronger effect = lower value 0.991 | locus YNR052C, strain pop2, stronger effect = lower value 0.998 | locus YOL006C, strain TOP1, stronger effect = lower value 1.02 | locus YOL012C, strain htz1 0.78 | locus YOL147C, strain pex11, stronger effect = lower value 0.99 | locus YOR061W, strain CKA2, stronger effect = lower value 1.01 | locus YOR069W, strain VPS5, stronger effect = lower value 1 | locus YOR136W, strain idh2, stronger effect = lower value 0.988 | locus YOR144C, strain elg1, stronger effect = lower value 0.995 | locus YOR184W, strain ser1, stronger effect = lower value 1.01 | locus YOR316C, strain cot1, stronger effect = lower value 0.988 | locus YPL241C, strain CIN2, stronger effect = lower value 1 | locus YPR119W, strain clb2, stronger effect = lower value 0.989 | locus YPR141C, strain kar3, stronger effect = lower value 0.997 | locus YPR163C, strain tif3, stronger effect = lower value 0.991 | locus YPR167C, strain met16, stronger effect = lower value 0.991 | strain wtn01, stronger effect = lower value 1.02

Reference: PubChem BioAssay AID1159580 (chemical genetic matrix, 2015)
